# Screening results (PubChem BioAssay)
# Cycloheximide cs = affects cycloheximide protein synthesis inhibition readout, counter-screen | actives 12% (n = 300,000) | max response, % | cell reporter, cycloheximide protein synthesis inhibition counterscreen; in the data active = max response mostly above about 13%, no sharp cut-off; inactive = mostly below about 14%; also: read at 38.3 µM for the half of the compounds with a filed dose; 0% is about no effect
# NS1 inh = influenza NS1 inhibition. Potency, µM (doses to about 46.1 µM), inactives show top-dose activity, positive = more growth. actives 0.4% (n = 270,000). AID 2326; also: potency is read from the fitted curve at half-maximal effect; actives are rising curves; nearly all actives have a fitted effect of over 50% in size
#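 A cell-based growth assay was used: compounds that relieve NS1-induced slow growth of budding yeast raise OD600. Assay medium was yeast nitrogen base with ammonium sulphate and -URA supplement, pH 6.0, with 2% galactose.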
# Pf growth 48h = inhibits P. falciparum growth in the first generation, 48 h; Potency, µM (doses to about 28.7 µM), without a hit: at the top dose activity change, negative = inhibition, usual class: inhibitors; AID 504832; actives 5.9% (n = 310,000); P. falciparum luciferase growth in erythrocytes, 48 h; active = well fitted inhibition curve with a large enough effect; inconclusive = small, poorly fitted or top-dose-only effect, or another doubt; inactive = no such curve, though single readings can be large or run the other way; also: potency is read from the fitted curve at half-maximal effect; % is scaled to controls: 0 for no effect and ±100 for the full control effect
#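 Luciferase-expressing parasites in RBCs, 2% Hct / 0.1% parasitemia final; RPMI 1640 + 0.5% Albumax; 37 C, 5% CO2, one generation; luminescence read-out, lower signal = inhibition.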
# SARS PLpro yeast = blocks SARS-CoV papain-like protease in a yeast assay; S. cerevisiae expressing SARS-CoV PLpro, growth rescue; Potency, µM (series often up to 32.9 µM), inactives show at the top dose activity, positive = growth rescue, actives largely listed as activators; actives 0.19% (n = 330,000); AID 485353; also: potency is read from the fitted curve at half-maximal effect; 0% is about no effect; nearly all actives have a fitted effect of over 55% in size
# Pf growth 96h = P. falciparum growth inhibition at 96 hours; P. falciparum luciferase reporter growth, 96 h; Potency, µM (titrated, usually from 28.7 µM), for the others: at the highest dose activity change, negative = inhibition, most hits filed as inhibitors; actives 6.9% (n = 320,000); AID 504834; active = well fitted inhibition curve with a large enough effect; inconclusive = small, poorly fitted or top-dose-only effect, or another doubt; inactive = no such curve, though single readings can be large or run the other way; also: potency is read from the fitted curve at half-maximal effect; % is scaled to controls: 0 for no effect and ±100 for the full control effect
#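 P. falciparum expressing integrated firefly luciferase grown in erythrocytes (2% hematocrit, 0.05% parasitemia final) with compounds for 96 hours at 37 C, 5% CO2. Growth inhibition read as loss of luminescence after adding luciferase detection reagent.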
# Shiga toxin inh = blocks Shiga toxin action in Vero cells; inhibition, % at 38.7 µM; Vero cells, Shiga toxin protein synthesis inhibition reporter; AID 2315; actives 9.2% (n = 290,000); in the data active = inhibition mostly above about 28%, no sharp cut-off; inactive = mostly below about 43%; also: 0% is about no effect
# Active calls of the source: *; ? = inconclusive; . = no result shown; + = active, no number; [ ] = dose if it differs, or a comment. Rows were chosen to be rich in hits. Some 21% of all compounds tested hit in one or more screens of this group. Unless noted, calls follow the shape of the full dose curve.
SMILES,Cycloheximide cs,NS1 inh,Pf growth 48h,SARS PLpro yeast,Pf growth 96h,Shiga toxin inh
Cc1ccccc1OCC(=O)OCC(=O)c1ccc[nH]1,.,.,-1.4%,-0.4%,9.1%,.
Cn1c(=O)cc(SCC(=O)N2CCN(Cc3ccc4c(c3)OCO4)CC2)c2ccccc21,-1.6,-9.3%,1.8%,2.8%,?,25.0
O=C(COc1coc(CN2CCc3ccccc3C2)cc1=O)N1CCOCC1,.,.,8.9%,-1.4%,-7.6%,.
Cc1c(C(=O)NCCCN2CCCCC2)oc2ccc3c(c12)C(O)CC1(CCCCC1)O3 (stereo not drawn),-1.9,4.2%,8.28µM*,-1.4%,22.0%,-8.6
CSc1nc(N)c(C(=O)Nc2ccc([N+](=O)[O-])cc2)s1,32.0*,3.3%,6.4%,?,-0.5%,50.4*
CCN(CC(=O)Nc1c(F)cccc1F)C(=O)CCNC(=O)c1ccco1,.,.,?,0.2%,14.1%,.
COc1ccccc1OCCOCCOc1c(C)cc(C)cc1Br,-2.1,4.5%,-4.8%,-10.4%,2.94µM*,-11.1
Cc1ccc(NC(=O)CN2C(=O)NC(Cc3ccccc3)C2=O)cc1Cl (stereo not drawn),.,.,-22.8%,-1.5%,-27.0%,.
Cc1ccccc1-c1cc(-c2ccccc2O)n[nH]1,30.5*,-150.1%,64.8%,-8.6%,.,74.9*
CC(=O)c1ccc(NC(=O)c2cc(CC(C)C)on2)cc1,18.1*,-1.6%,84.5%,0.0%,27.4%,+
NNC(=O)c1sc(-c2ccccc2)cc1N,18.9*,.,?,1.4%,16.3%,49.9*
COc1ccc(-c2nc3c(c4nnc(SC(C)C(=O)Nc5ccc(C)cc5)n24)COC(C)(C)C3)cc1 (stereo not drawn),-3.1,4.6%,7.38µM*,2.3%,2.62µM*,-7.7
CN(Cc1ccccc1)S(=O)(=O)c1ccc(S(=O)(=O)N(Cc2ccc(F)cc2)C2CCCC2)cc1,7.9,7.9%,?,5.4%,.,5.2
CN1CCN(c2ccc(NC(=S)NC(=O)/C=C/c3ccco3)cc2)CC1,44.4*,?,?,4.8%,49.0%,105.6*
O=C(c1ccco1)N1N=C(c2ccco2)CC1c1ccc(Cl)cc1Cl (stereo not drawn),.,.,8.28µM*,-1.6%,4.15µM*,.
CCOC(=O)c1ccc2c(c1)N(CC#N)C(=O)C(C)(C)O2,16.9*,-2.9%,?,0.1%,29.4%,30.7
O=C(NCCC1=CCCCC1)c1cc2c(s1)CS(=O)(=O)C2,17.4*,2.3%,39.4%,5.1%,1.8%,24.7*
COc1ccccc1Sc1nc(-c2ccccn2)ncc1OC,3.0,.,?,2.1%,?,-9.3
Cc1sc2ncnc(N3CCC(C(=O)Nc4ccccc4C(C)(C)C)CC3)c2c1C,.,.,11.7µM*,-1.3%,?,.
CC(C)Cc1cc(C(=O)Nc2sc3c(c2C#N)CCCC3)no1,32.6*,-20.9%,36.8%,-17.6%,31.0%,21.0
O=C(O)C1CC=CCC1C(=O)N1CC=C(c2ccccc2)CC1 (stereo not drawn),28.7*,.,22.3%,-1.7%,1.2%,43.9*
CCc1ccc(C(=O)COC(=O)C(CCSC)NC(=O)c2ccccc2)cc1 (stereo not drawn),22.2*,-4.9%,10.6%,8.4%,-7.2%,+
C=C(C)C1CC=C(C)/C(=N/NC(=O)COc2cccc(C)c2)C1 (stereo not drawn),7.6,0.9%,?,-4.5%,?,41.1*
CCOc1ccc(CCNC(=O)C2CCC(=O)N2C2CCCCC2)cc1OCC (stereo not drawn),-3.4,-16.9%,3.8%,4.2%,217.7%,-9.0
CC(OC(=O)CCN1C(=O)C2CC=CCC2C1=O)C(=O)Nc1cccc(Cl)c1 (stereo not drawn),.,.,47.5%,-5.1%,0.2%,.
SMILES,Cycloheximide cs,NS1 inh,Pf growth 48h,SARS PLpro yeast,Pf growth 96h,Shiga toxin inh
CN(CC(=O)Nc1ccc(Cl)cc1)C(=O)c1cccc(S(=O)(=O)N(C)C)c1,1.1,-14.2%,?,10.2%,10.4µM*,-11.5
COc1ccnc2c1c(=O)n(Cc1ccc(Cl)cc1Cl)c(=O)n2C,-3.2,-105.0%,?,-72.5%,?,-7.4
COc1ccc(COc2ncnc3ccc(Br)cc23)cc1F,19.1*,-16.0%,-12.5%,-1.7%,-4.4%,24.1
Cc1ccc(C2=NOC3(CC(=O)N(c4ccc(C)cc4)C3=O)C2)cc1 (stereo not drawn),6.2,2.7%,49.6%,1.6%,72.7%,33.2
CN(C)S(=O)(=O)c1cccc(-c2nn(-c3ccccc3)cc2/C=C(\C#N)c2nc3ccccc3[nH]2)c1,6.0,26.5%,2.08µM*,-7.6%,1.47µM*,-7.8
CC1=C(C(=O)N2CCCC(CCC(=O)NCc3ccccc3F)C2)OCCO1 (stereo not drawn),-2.0,1.6%,-8.4%,0.6%,-6.2%,-4.0
Cc1cc(NC(=O)CSc2nc3ccccc3c(=O)n2Cc2ccc(F)cc2)no1,-4.6,-0.8%,?,2.0%,11.7µM*,-4.6
COc1ccc(Cc2nnc(NC(=O)Nc3ccccc3)s2)cc1OC,0.7,-1.1%,-7.1%[0.00184 µM],0.6%,?,3.5
CC(OC(=O)CCC(=O)c1ccc(Cl)s1)C(=O)NC1(C#N)CCCCC1 (stereo not drawn),.,.,32.4%,0.8%,44.0%,.
Cc1ccc2c(c1)N(CC(=O)Nc1ccccc1F)C(=O)CO2,-2.9,13.9%,6.3%,1.8%,2.94µM*,-0.6
CCOC(=O)C1CCCN(C(=O)c2cc3cc(F)ccc3[nH]2)C1 (stereo not drawn),6.3,-4.3%,?,-1.1%,?,41.5
COC(=O)Cc1c(O)ccn(Cc2ccc(Cl)c(Cl)c2)c1=O,-1.1,-7.4%,13.4%,-1.0%,17.3%,-5.2
O=C(CS(=O)(=O)Cc1ccccc1)N1CCc2ccccc2C1,16.1*,-11.1%,4.6%,-4.9%,13.1%,39.6
CCCC(=O)Nc1ccc(N2CCN(C(=O)c3cccs3)CC2)cc1,0.7,-2.0%,-6.6%,-3.9%,-28.3%,-35.5
Cc1ccc(N=C2NC(=O)C(CO)(CO)S2)cc1,8.8*,-6.9%,11.3%,-1.0%,?,10.3
Cc1ccc(C)c(N2CCN(C(=O)Cn3ncc4c([nH]c5ccc(C)cc54)c3=O)CC2)c1,6.7,12.7%,-8.7%,-1.1%,-27.7%,-5.0
C/C(=N\OC(=O)c1ccc(F)cc1)c1nccs1,46.7*,-24.8%,48.1%,-11.9%,7.4%,53.3
C/C(=N\NC(=O)c1ccoc1C)c1ccc(Cl)s1,40.5*,-22.6%,65.5%,2.9%,-11.7%,86.9*
COC(=O)Cc1c(C)c2ccc(O)c(CNCc3ccc(OC)c(OC)c3)c2oc1=O,6.3,6.7%,?,1.2%,-10.8%,1.2
COc1ccc(NC(=O)c2ccc(=O)oc2)cc1,2.1,-9.7%,135.5%,-8.2%,?,13.0
COc1ccc(C2=NN(c3ccccc3)C(=O)/C2=C\c2ccc(O)c(OC)c2)cc1,14.0,.,13.1µM*,-1.5%,?,22.0
Cc1nonc1OCCNCc1c(C(=O)N2CCCCCCC2)nc2ccc(Cl)cn12,5.1,7.7%,3.7µM*,-0.2%,18.4%,0.9
Cc1ccccc1CNC(=O)c1ccc(Cl)c([N+](=O)[O-])c1,-0.8,-3.3%,12.8%,7.7%,-3.9%,9.6
CCN(C(=O)CSc1ncn[nH]1)c1c(N)n(Cc2ccccc2)c(=O)[nH]c1=O,.,.,31.0%,2.7%,-3.7%,.
NNC(=O)c1cc2c(ccc3ccccc32)o1,-0.6,7.1%,9.1%,0.7%,15.7%,1.7
COc1ccccc1/C=C1\SC(=S)N(CC(=O)Nc2nnc(C)s2)C1=O,-2.4,.,3.4%,1.2%,41.7%,-22.0
CCOC(=O)c1sc(N)c(C#N)c1CSc1nnc(C2CCCCC2)n1N,-7.8,3.7%,.,-7.8%,10.4µM*,-14.3
